Source: PubChem
Only some compounds are listed: those with a hit (about 8.1% of all), similar ones and a draw of the others.
ELG1 DNA repair: inhibitors of ELG1-dependent DNA repair in HEK293T cells | HEK293T ELG1-luciferase reporter, luminescence, 16 h; DNA damage induced by 5-fluorouridine | Potency, µM (highest dose often 46.1 µM), for the others: top-dose activity change, negative = inhibition, actives largely listed as inhibitors | actives 2.3% (n = 330,000) | AID 504467; note: % is set by controls: 0 for no effect and ±100 for the full control effect; nearly all actives have a fitted effect of over 55% in size
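Overnight (16 hr) co-exposure of 2,000 cells/well to 5-fluorouridine and compound at 37 °C preceded detection. Luciferase was quantified via ONE-Glo luminescence; loss of signal denotes inhibition.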
MCF10A rerep: induces DNA re-replication in MCF 10a normal breast cells | Potency, µM (titrated, usually from 46.1 µM), without a hit: top-dose activity, positive = re-replication, actives largely listed as activators | MCF 10A DNA re-replication, Hoechst nuclear intensity, 48 h | actives 2.9% (n = 350,000); note: % of control where 0% means no effect; nearly all actives have a fitted effect of over 50% in size
KB-3-1 tox: KB-3-1 parental cell cytotoxicity; KB-3-1 viability, CellTiter-Glo ATP luminescence, 72 h; Potency, µM (series often up to 46.1 µM), actives largely listed as cytotoxic; actives 1.4% (n = 400,000); AID 1347075; note: % is set by controls: 0 for no effect and ±100 for the full control effect; nearly all actives have a fitted effect of over 60% in size
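Cytotoxicity in the drug-sensitive parental line KB-3-1 was scored as loss of CellTiter-Glo luminescence following 72 h incubation with compound. Values come from curve fitting of normalized concentration-response data.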
SW480 rerep: induces DNA re-replication in SW480 colon adenocarcinoma cells. actives 1.8% (n = 340,000). SW480 DNA re-replication, Hoechst DNA content imaging, 48 h. Potency, µM (series often up to 46.1 µM), without a hit: top-dose re-replication activation, usual class: activators; note: % of control where 0% means no effect; nearly all actives have a fitted effect of over 55% in size
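Cells (250 per well) received 23 nL compound or DMSO by pin tool and were kept 48 hr at 37 C, 5% CO2. Nuclei were then stained with Hoechst for 40 min and scanned for DNA content.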
KB-V1 MDR tox: kills drug-selected multidrug resistant KB-V1 cells | KB-V1 MDR cells viability, CellTiter-Glo, 72 h | actives 3.4% (n = 400,000) | AID 1347076 | Potency, µM (top dose mostly 46.1 µM), actives largely listed as cytotoxic; note: % is set by controls: 0 for no effect and ±100 for the full control effect; nearly all actives have a fitted effect of over 60% in size
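KB-V1 MDR subline cells in DMEM (phenol-red free, 10% FBS) exposed to compounds in qHTS concentration series for 72 h at 37 degrees C. Viability read by CellTiter-Glo luminescence; concentration-effect curves fitted after normalization and correction.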
Starred values were filed as active, the others as inactive; i = inactive; ? = inconclusive; nt = not tested or not shown. Calls come from the whole dose curve; as a rule, active = well fitted curve in the direction sought with a large enough effect; inconclusive = small, poorly fitted or top-dose-only effect, or another doubt; inactive = no such curve, though single readings can be large; an effect the other way counts as inactive or inconclusive. Potency is the fitted concentration of half-maximal effect.

SMILES | ELG1 DNA repair | MCF10A rerep | KB-3-1 tox | SW480 rerep | KB-V1 MDR tox
CCc1ccc(NC(=O)Cn2cc(S(=O)(=O)N3CCCC3)c(S(=O)(=O)N3CCCC3)c2)cc1 | nt | nt | i | nt | i
CC(=O)Cc1nsc(NC(=O)c2ccc(-c3cc(C(F)(F)F)ccc3Cl)o2)n1 | -17% | 3.3µM* | i | ? | i
CC(=O)c1ccc(OCCCC(=O)Nc2ccc(C)c(S(=O)(=O)N(C)C)c2)cc1 | ? | 4% | 21µM* | 32% | 23µM*
O=C(COC(=O)/C=C/c1ccco1)NCCN1C(=O)CSC1=O | nt | -3% | i | -8% | i
CCCn1c(SC(C(=O)Nc2cc(C)ccc2OC)c2ccccc2)nc2ccccc2c1=O (centres undefined) | 18µM* | 19% | i | nt | ?
COC(=O)c1sc(NC(=O)CN2CCN(c3cccc(Cl)c3)CC2)c(C(=O)OC)c1C | nt | 1% | i | -7% | i
Cn1c(=O)n(C)c2cc([N+](=O)[O-])c(N3CCN(C(=O)c4ccccc4Br)CC3)cc21 | ? | 1% | i | -1% | i
Cn1c(CSc2nc3ccccc3s2)n[nH]c1=S | ? | -1% | i | -5% | i
Cc1ccc(C)c(N=Nc2nc3ccccc3n2C)c1 | ? | ? | i | ? | 15µM*
Cc1cccc(N2CCN(S(=O)(=O)c3cc(-c4cc(C)no4)ccc3C)CC2C)c1 (centres undefined) | ? | 3.3µM* | ? | 10µM* | ?
Cn1c(SCC(=O)Nc2ccc3nc(SCC(=O)N4CCCC4)sc3c2)nnc1-c1ccccc1 | 21µM* | 25% | i | 13% | i
CC1=CC2C(C(O)CC3(C)C2CC(C)C32OCOC23COCO3)C2(C)C/C(=C\O)C(=O)C=C12 (centres undefined) | nt | 4.6µM* | ? | 15µM* | ?
COc1ccc(CCNC(=O)NCc2noc3ccccc23)c(OC)c1 | nt | nt | i | nt | i
Cc1ccc(S(=O)(=O)N(C)CC(=O)N2CCCC2)cc1 | 5% | 4% | i | -3% | i
Cc1cc(O)c(C2=Nc3ccccc3SC(c3ccc(Cl)cc3)C2)c(=O)o1 (centres undefined) | ? | 5.2µM* | i | nt | ?
c1cncc(N=c2scc(-c3cccc4ccccc34)n2CCCn2ccnc2)c1 | ? | 26% | i | 2% | 12µM*
CN(C)/C=N/c1ncnc2c1cnn2-c1ccc(C(F)(F)F)cn1 | ? | -5% | ? | -3% | i
CCC(C)Sc1cc(-c2nc3cc(C)ccn3c2NC2CCCCC2)ccc1OC (centres undefined) | ? | ? | ? | ? | 21µM*
O=C(NCc1ccccc1)Nc1cccn(Cc2ccccc2F)c1=O | 10% | 7% | i | 10% | 10µM*
Cc1ccc2cccc(OCC(=O)Nc3cccc(S(=O)(=O)N4CCCC4)c3)c2n1 | 18µM* | ? | nt | 2% | nt
Cc1ccc(C)n1-c1c(C(=O)NCC(C)c2ccccc2)sc2ncccc12 (centres undefined) | nt | nt | ? | nt | i
O=C1NC(CCc2ccccc2)C(=O)N1Cc1ccccc1Cl (centres undefined) | 4% | -2% | i | -5% | 16µM*
Cc1noc(C)c1C(=O)N1CCN(c2cccc(Cl)c2)CC1 | -4% | ? | i | -46% | i
Cc1cccc(Cn2c(SCc3ccc(C(=O)NC4CCCC4)cc3)nc3ccncc32)c1 | nt | nt | i | nt | i
Cc1c(NC(=O)c2c(NC(=O)CNC3CC3)sc3c2CCCC3)c(=O)n(-c2ccccc2)n1C | -10% | -1% | i | 7% | ?
SMILES | ELG1 DNA repair | MCF10A rerep | KB-3-1 tox | SW480 rerep | KB-V1 MDR tox
CCOC(=O)[C@]12CCCC=C1N(CCC1=CCCCC1)C(=O)[C@H](CC(=O)NCC1CCCCC1)C2 | nt | nt | 16µM* | nt | 15µM*
CCOC(=O)c1ccc([N+](=O)[O-])c(CS(=O)(=O)c2ccc(Cl)cc2)c1 | -8% | 21µM* | i | -1% | i
CC(=O)Nc1ccc(-c2ccnc3c2CC(C)(C(=O)NC(C)C)O3)cc1 (centres undefined) | nt | nt | i | nt | i
CCC(C)NCCCOc1cc(Cl)ccc1Cl (centres undefined) | -23% | 1% | i | -3% | i
O=C(Nc1ccc2c(c1)OCCO2)C(CCc1ccccc1)N1CCC(Cc2ccccc2)CC1 (centres undefined) | nt | nt | i | nt | 23µM*
CCN(CC)c1ccc(/C=N/NC(=O)CNC(=O)C2COc3ccccc3O2)c(O)c1 (centres undefined) | ? | 6.5µM* | ? | 6.5µM* | ?
CC(=O)Nc1ccc(-c2ccnc3c2CC(C)(C(=O)NCc2ccco2)O3)cc1 (centres undefined) | nt | nt | 10µM* | nt | i
COc1ccccc1NC(=O)CSc1nnc2c3ccccc3n(C)c2n1 | nt | nt | i | nt | i
CCC1=C[C@@H]2CN(C1)Cc1c([nH]c3ccccc13)[C@@](C(=O)OC)(c1cc3c(cc1OC)N(C)[C@@H]1[C@@](O)(C(=O)OC)[C@H](OC(C)=O)[C@]4(CC)C=CCN5CC[C@]31[C@@H]54)C2 | nt | 67% | nt | 1.2µM* | nt
C#CCOc1nc2c(c(=O)n(C)c(=O)n2C)n1Cc1ccccc1 | 18µM* | 10% | i | -10% | i
CCc1ccc(C2=CC(c3cc(Br)ccc3F)n3ncnc3N2)cc1 (centres undefined) | ? | 17% | 8.2µM* | ? | 9.2µM*
CC(=O)N1CCc2c(sc(NC(=O)c3cccc(N4C(=O)CCC4=O)c3)c2C(N)=O)C1 | 1% | -42% | i | -9% | i
COC(=O)c1ccccc1S(=O)(=O)N1CCC(C(=O)OC(C)C(=O)N(C)Cc2ccccc2)CC1 (centres undefined) | nt | 2% | i | -1% | i
COc1ccccc1-n1c(SCc2cc(=O)oc3cc(O)ccc23)nc2ccccc2c1=O | ? | ? | ? | 4% | 18µM*
COc1ccc(CN2C(=O)CSCC2(C)C(=O)Nc2c(C)cccc2C)cc1OC (centres undefined) | nt | nt | i | nt | i
O=C(NCc1cccnc1)c1cc2nc(-c3ccc4c(c3)OCO4)cc(C(F)(F)F)n2n1 | -1% | 3% | i | 20% | i
COCCCn1c(=N)c(C(=O)NCC2CCCO2)cc2c(=O)n3ccccc3nc21 (centres undefined) | -1% | 12µM* | i | 6.5µM* | i
CCOC(=O)N1CCN(C(=O)c2ccc3c(=O)n(Cc4ccc(OC)cc4)c(=S)[nH]c3c2)CC1 | 13µM* | 1% | ? | 3% | i
O=C(c1ccccc1F)N(Cc1cccs1)C1CCS(=O)(=O)C1 (centres undefined) | 13% | 0% | i | -6% | i
CCN1CCN(CC(=O)Nc2cc3c(cc2C(C)=O)OCO3)CC1 | 6% | 14% | i | -3% | i
CCC(=O)N1CCN(c2ccc(NC(=O)COc3ccccc3Cl)cc2)CC1 | 18µM* | 1% | ? | -7% | ?
Cc1ccc(NC(=O)C2=C(C(=O)O)CCCC2)cc1F | 20% | -9% | i | -2% | i
O=C(COc1ccc(Cl)cc1)OCC(=O)N1CCOCC1 | ? | ? | i | 8% | i
